Drawing on PubChem BioAssay, this text covers activity for 40 compounds.

The nature of the test: viability loss of caspase-8 NB7 cells with TRAIL – with/without TRAIL, luminescence panel, confirmation (AID 651596). Particulars: NB7 neuroblastoma + caspase-8, without TRAIL, NB7 Caspase-8, without TRAIL, mean of runs, at 10 µM.
Consider `CCC1CCCCN1Cc1nc(Cc2ccccc2Cl)no1` (stereo not given), for which the activity is -33.1%.

Turning to `COc1ccc(C(=O)Nc2ccccc2C(=O)N/N=C/c2ccncc2)cc1OC`, the activity was 96.3%.

With `NC(=S)NN=C1c2ccccc2-c2c(F)c(F)c(F)c(F)c21`, the activity was found to be 71.4%.

With `COc1ccc(-c2cn3cc(C)ccc3n2)cc1Br`, the activity is 77.3%.

On to `O=C(Nc1ccc(NC(=O)C2CC2)cc1)c1ccco1`, for which the activity came to 39.1%.

Consider `Cc1ccc(NC(=O)C(=O)Nc2ccccn2)cc1`, for which the activity came out at 71.7%.

Consider `Cc1ccc2nc(NC(=S)NC(=O)c3ccco3)sc2c1`, for which the activity was 62.9%.

On to `O=C(CCl)N(c1ccccc1)c1c[nH]c2ccccc12`, for which the activity was determined as 99%.

Regarding `O=C(Nc1ccc(NC(=O)c2ccco2)nc1)c1ccco1`, the activity was 61.5%.

For the compound `CCCCCCCCC(c1nc2ccccc2[nH]1)N1CCN=C1c1cc2ccccc2[nH]1` (stereo not given), the activity was 84.8%.

As for `COCCNC(=O)c1ccc2c3n(nc2c1)-c1ccccc1CO3`, the activity stood at 82%.

As for `CC(C)c1ccc(-n2c(-c3ccccc3)c[n+]3c2CCc2ccccc2-3)cc1`, the activity is 75.5%.

Consider `CC(C)(C)c1ccc(/C=N/NC(=O)c2ccccn2)cc1`, for which the activity was 75%.

Regarding `N#Cc1c(C#N)c(SSc2c(C#N)c(C#N)c(N)n2-c2ccccc2)n(-c2ccccc2)c1N`, the activity was determined as 72.1%.

In the case of `Cc1cccc(NC(=S)NC(=O)c2ccc(-c3ccccc3)cc2)n1`, the activity came out at 55.3%.

As to `CC(C)(C)NCCC(O)c1cc(C(F)(F)F)nc2c(C(F)(F)F)cccc12` (stereo not given), the activity came to 96.7%.

With `CCCc1c(C(=O)N/N=C/C=C/c2ccccc2)nnn1-c1nonc1N`, the activity turned out to be 50.4%.

`O=C(NC(=S)Nc1nc2ccccc2s1)c1cccs1`: the activity was 75.6%.

Turning to `Cc1nc2sc(-c3ccccc3)cc2c(=O)[nH]1`, the activity was determined as 73.8%.

In the case of `CCC(C)c1ccc(NC(=O)c2cccs2)cc1` (stereo not given), the activity amounted to 68.1%.

As to `CCOc1cc(CNCCc2ccc(S(N)(=O)=O)cc2)ccc1OCc1ccc(Cl)cc1`, the activity came out at 84.1%.

With `Cn1c(N)c(C(=O)COC(=O)c2cc(S(=O)(=O)N3CCOCC3)ccc2F)c(=O)n(C)c1=O`, the activity came out at 93.8%.

Turning to `COc1ccc(-c2cc(C(=O)N3CCCC3)no2)cc1`, the activity was 59.8%.

`Cc1nnc(SCC(=O)Nc2ccc(-c3nc4ccccc4s3)cc2)s1`: the activity was 33.7%.

On to `C=CCOC(=O)c1sc(NC(=O)c2ccco2)nc1C`, for which the activity was determined as 40.2%.

Consider `COc1cccc(-n2c(SCC(=O)N3CCCCC3)nc3c([nH]c4ccccc43)c2=O)c1`, for which the activity came to 19.4%.

`C=CCN=c1scc(-c2ccccc2)n1/N=C/c1ccccn1`: the activity amounted to 24.8%.

As to `O=C(CN(Cc1ccccc1)C(=O)CCl)c1cccc(Br)c1`, the activity worked out at 93.5%.

As to `O=C(/C=C/c1ccco1)Nc1scc(-c2ccccc2)c1C(=O)O`, the activity came to 39.8%.

`CC(=O)Oc1ccccc1C(=O)C=Cc1cccc([N+](=O)[O-])c1`: the activity was determined as 76.7%.

Take `CC[C@H]1CN2CCc3cc(OC)c(OC)cc3C2C[C@@H]1C[C@H]1NCCc2cc(OC)c(OC)cc21` (stereo not given in full): the activity was 83.4%.

In the case of `COc1ccc(-c2sc3ccccc3c2-c2ccc(OCCN(C)C)cc2)cc1`, the activity was 73.6%.

On to `O=C(CSc1nc2ccccc2c(=O)[nH]1)Nc1ccc([N+](=O)[O-])cc1`, for which the activity is 31.3%.

With `O=C(N/N=C/C=C/c1ccccc1)c1cc2c(ccc3ccccc32)o1`, the activity turned out to be 56.4%.

Turning to `c1ccc(-n2nnc3c(N4CCOCC4)ncnc32)cc1`, the activity was 74.7%.

As to `Cc1ccn(-c2ccc(NC(=O)c3cccs3)cc2)n1`, the activity was determined as 65.7%.

In the case of `CC1CCC(C(C)C)C(OC(=O)Cn2c(-c3ccc(Cl)cc3)[n+](C)c3ccccc32)C1` (stereo not given), the activity worked out at 62%.

`C(=Cc1nc2ccccc2o1)c1ccc2c(c1)OCO2`: the activity was found to be 84%.

Regarding `Nc1c2c(nc3sc4c(c13)CCCCC4)CCCCC2`, the activity came out at 47.8%.

Consider `Cc1cc(NCCCn2ccnc2)n2ncc(-c3ccc(Cl)cc3)c2n1`, for which the activity worked out at 48.5%.
